Screening results as filed in PubChem BioAssay.
Shn3 3UTR inh: inhibitors of Schnurri-3 3'UTR reporter in osteoblasts; 360,000 tested, 0.52% active; AID 588674; inhibition, % at 12.5 µM; Clone20 osteoblast Shn3 3'UTR firefly luciferase, 24 h;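 active = mean inhibition of at least 75% with every replicate also reaching 75%; inconclusive = mean inhibition at least 75% but some replicate below; inactive = mean inhibition below 75%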;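 also: 0% = median of neutral control wells and 100% = pilot-screen positive control compound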
Gli-Sufu antag: antagonists of Gli-Sufu signaling; Sufu-KO-LIGHT fibroblasts, Gli luciferase reporter luminescence; inhibition, % at 5 µM; 340,000 tested, 0.74% active;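 active = inhibition above about 55%, limit read from the data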;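 also: 0% = DMSO-treated cells and 100% = wells with medium but no cells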
PAX8 inh HTS: inhibitors of PAX8 transcriptional activity in RMG-I cells; AID 652154; 360,000 tested, 1.2% active; inhibition, % at 12.6 µM; RMG-I TPO-luciferase reporter, SteadyGlo, 24 h;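 active = mean replicate inhibition at least 60% with every replicate also reaching 60%; inconclusive = only one of the two criteria is met; inactive = mean below 60% and not all replicates reaching 60%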;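 also: luciferase light reporting Pax8 driven TPO promoter activity; plate controls were median of neutral control wells for no effect and mitoxantrone controls for full effect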
Beta cell apopt: beta cell apoptosis inhibition | INS-1E cytokine-induced death, ATP luminescence, 48 h; percent of positive-control rescue, neutral wells zero | protection from apoptosis, % (test concentration not listed) | 300,000 tested, 0.8% active;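 active = Every replicate reaches about 75%, or at least half do and their mean reaches it too, limit read from the data; inconclusive = At least half of replicates reach the limit but their mean does not; inactive = Under half of replicates reach the limit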;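 also: 0% = cytokine-treated negative control wells and 100% = positive control rescue; higher means more ATP so stronger rescue from cytokine killing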
CSC inhib: blocks cancer stem cells; cancer stem cell-like cells viability, luminescence; inhibition, % at 7.5 µM; 300,000 tested, 1.1% active; in the data active = inhibition above about 75%; inconclusive = no clear call, values can overlap the other calls; tested in HMLE shEcad cells
Mdm2 MdmX PPI: disrupts the human Mdm2-MdmX interaction | inhibition, % at 8 µM | 330,000 tested, 3% active | SaOS-2 split-luciferase Mdm2/MdmX complementation, luminescence | O15151+Q00987;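 active = inhibition of at least 50% at 8 µM in the primary screen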
* hit, by the source's call; ? = inconclusive; . = no result given; ! = a repeat was not active. This is a sample that favours compounds with a hit; in the whole collection about 4% have one here.

SMILES	Shn3 3UTR inh	Gli-Sufu antag	PAX8 inh HTS	Beta cell apopt	CSC inhib	Mdm2 MdmX PPI
C=C(C(=O)c1ccccc1)C(NC(C)(C)C)c1ccccc1 (stereo not drawn)	37	35	81*	.	.	.
O=C(C[C@H]1CC[C@@H]2[C@H](COC[C@@H](O)CN2Cc2ccc3c(c2)OCO3)O1)N1CCCCC1	.	.	-4	.	.	.
CN(C)CCN1C(=O)c2cccc3cc([N+](=O)[O-])cc(c23)C1=O	97*	69*	39	.	.	.
CCCNC(=O)N1[C@@H]2c3ccc(-c4ccccc4OC)c(=O)n3C[C@H]1[C@H](CO)[C@H]2C(=O)NCC	.	.	-18	.	.	.
COc1ccc(NS(=O)(=O)c2ccc3nc(COc4cccc5ccccc45)[nH]c3c2)cc1	35	5	.	32	80*	33
Cc1ccc(-n2c(=O)c3ccc(C(=O)NCc4ccco4)cc3n(Cc3ccccc3C#N)c2=O)cc1	9	2	76*	.	.	29
CCCNC(=O)Nc1ccc2c(c1)OC[C@H](C)N(C(=O)C1CCOCC1)C[C@H](C)[C@H](OC)CN(C)C2=O	.	.	-11	.	.	.
COC(CNC(=O)c1ccc2c3c(onc13)-c1ccccc1C2=O)OC	.	-58	-68	58	84*	-84
O=[N+]([O-])c1cc(C(F)(F)F)ccc1NCCc1c[nH]c2ccccc12	13	4	8	2	99*	20
CCCNC(=O)N1[C@H](CO)[C@H](c2ccccc2)[C@@H]1CNC(=O)c1ccc(F)cc1	.	.	-14	.	.	.
O=C(C[C@H]1CC[C@@H](NC(=O)Nc2ccccc2F)[C@@H](CO)O1)NCc1ccc(-c2ccccc2)cc1	.	.	-22	.	.	.
CC(C)(C)c1ccc(NNC(=O)C2CCC2)cc1	.	0	33	109*	27	1
O=C(Nc1ccc(F)cc1)N1C[C@H]2[C@@H](c3ccccc31)[C@H](CO)N2C(=O)c1ccccc1F	.	.	-63	.	.	.
Cc1occc(=O)c1OC(=O)Nc1ccc(Cl)c(Cl)c1	4	-7	.	106*	38	.
CCCC(=O)N1CCN(c2ccc(NC(=O)c3ccc([N+](=O)[O-])o3)cc2Cl)CC1	96*	28	104*	.	.	.
COc1cc(-c2ccc3c(=O)c4ccccc4n(C)c3c2)cc(OC)c1OC	0	27	2	12	93*	36
C[C@H]1CCCCO[C@@H](CN(C)S(=O)(=O)c2ccc(F)cc2)[C@@H](C)CN([C@@H](C)CO)C(=O)c2cc(NC(=O)Nc3ccc(F)cc3)ccc2O1	.	.	52	.	.	.
O=C(NCc1cccnc1)/C(=C\c1ccc(-c2cccc(Cl)c2)o1)S(=O)(=O)c1ccccc1	97*	-20	.	104*	101*	.
O=C(c1cc(-c2ccccc2Cl)nc2ccccc12)N1CCN(c2ccccn2)CC1	18	11	.	98*	9	-22
C=CCC[C@H](Cc1ccc(F)cc1)C(=O)OC[C@@H](NC(=O)[C@@H](CC=C)CC(=O)N[C@@H](CO)Cc1ccccc1)C(C)(C)C	15	-24	108*	26	20	36
C[C@@H]1CN([C@@H](C)CO)C(=O)CCCn2nncc2CO[C@H]1CN(C)S(=O)(=O)c1ccc(Cl)cc1	-8	.	102*!	.	.	.
C[C@@H]1CN([C@@H](C)CO)C(=O)c2cccc(NS(C)(=O)=O)c2O[C@H]1CN(C)Cc1ccc(C(=O)Nc2ccccc2N)cc1	.	.	5	.	.	.
COc1ccc2c3c([nH]c2c1)[C@H](CO)N(C)CC31CCN(C(=O)c2ccccc2F)CC1	.	.	-25	.	.	.
CCOC(=O)N/N=C/c1c(C)nn(-c2ccccc2Cl)c1Cl	-33	-81	-156	-3	-4	-41
COc1cccc(-c2ccc3c(c2)[C@H]2[C@H](CCN2S(=O)(=O)c2ccccc2F)[C@H](CO)N3)c1	.	.	22	.	.	.
SMILES	Shn3 3UTR inh	Gli-Sufu antag	PAX8 inh HTS	Beta cell apopt	CSC inhib	Mdm2 MdmX PPI
CO[C@@H]1CN(C)C(=O)c2cc(NC(=O)C3CC3)ccc2OC[C@@H](C)N(C(=O)CN2CCOCC2)C[C@H]1C	.	.	-14	.	.	.
O=[N+]([O-])c1cccc(CNC2CCCCCC2)c1	7	13	6	-8	26	-8
Cc1cccc(S(=O)(=O)N2CC[C@@H]3[C@H](CO)N(C)c4ccc(-c5ccc(C#N)cc5)cc4[C@@H]32)c1	.	.	89*	.	.	.
COc1ccc(-c2nn(CC(=O)Nc3ccc(Cl)c(Cl)c3)c(=O)c3ccccc23)cc1	9	4	.	-9	-8	19
O=C(O)c1ccc(N/N=C/c2ccncc2)cc1	-4	-4	-33	-1	-9	12
O=C(c1cccc(F)c1)N1CCCCN2[C@H](C1)[C@@H](c1ccc(-c3ccc(F)cc3)cc1)[C@@H]2CO	.	.	65*	.	.	.
COc1ccc(-c2sc3ccc(N4CCOCC4)cc3c2C#CCCO)cc1	-11	-1	65*	-2	123*	47
N#CCSc1nc2c(c(=O)n1Cc1ccco1)C1(CCCC1)Cc1ccccc1-2	7	4	-14	0	83*	27
COc1ncnc2c1oc1nc(CC(C)C)c3c(c12)CCCC3	17	6	.	.	.	.
COc1cccc(NC(=O)CSc2nc3c(sc4ccccc43)c(=O)n2CCN(C)C)c1	-17	0	1	-17	2	-12
O=S(=O)(c1cc(C(F)(F)F)ccc1Cl)N1CCCCCC1	-10	-3	.	-6	-11	-8
NC1=NC(=Nc2cccc(S(N)(=O)=O)c2)c2ccccc21	.	0	-3	-11	5	29
CC(C)N1CCN(c2ccc(OCC3COC(Cn4cncn4)(c4ccc(Cl)cc4Cl)O3)cc2)CC1 (stereo not drawn)	95*	11	-13	.	.	.
COc1ccc(NC(=O)Nc2ccc3c(c2)CC(=O)N([C@H](C)CO)C[C@H](C)[C@@H](CN(C)Cc2ccc(C(F)(F)F)cc2)O3)cc1	.	.	67*	.	.	.
O=C(NCC[C@@H]1CC[C@@H](NC(=O)c2ccc3c(c2)OCO3)[C@H](CO)O1)Nc1ccc(Cl)cc1	.	.	-133	.	.	.
CN(c1nc2ccccc2[nH]c1=O)C1CCCCC1	78	57*	6	22	10	6
O=c1c2ccccc2nc(/C=C/c2ccc(Br)cc2)n1CCO	15	-3	-4	1	78*	29
CCOc1ccc2nc(N(CCCN(C)C)C(=O)c3ccc4c(c3)CCCC4)sc2c1	1	45	-9	18	-6	46
COc1ccc(/C=N\NC(=O)COc2ccccc2Cl)cc1Cn1nc(C)cc1C	20	8	.	9	-6	2
